# “And” between values parts separate entries of the source, which are not always exact repeats. Identical values can stand only once. In all, about 310,000 compounds went through this assay and about 1,900 (0.61%) were called active. Another 8% or so got no clear call; they are omitted. The entries come from a sample that favours actives as a whole. Unmarked numbers belong to inactive results. The call rests on the fitted dose curve; tested in A549 cells.
# Assay: qHTS for Stage-Specific Inhibitors of Vaccinia Orthopoxvirus: mCherry Reporter Primary qHTS; further: nearly all actives have a fitted effect of over 35% in size
# Conditions: Vaccinia virus mCherry reporter infection, fluorescence; series mostly up to 36.5 µM; activity change, negative = inhibition: at the top concentration
# On the % scale 0 is the no-effect control and ±100 the full control effect; potency means the concentration at half of the fitted maximal effect.
SMILES,"activity change, negative = inhibition",Potency,outcome
Cc1cc2c(cc1C)N1C(=O)c3cc4ccccc4cc3NC(=O)C1C(=O)N2 (stereo unspecified),11.5%,,
CCCCCNC(=O)Cc1ccc(OC)cc1,-17%,,
CCOC(=O)C1CCCN(C(=O)c2cc(-c3cccs3)oc2C)CC1 (stereo unspecified),49%,,
COc1cc(Cl)c(C)cc1Nc1nnc(-n2nc(C)cc2C)c2ccccc12,-2.28%,,
CN1CC[C@H](c2c(O)cc(O)c3c(=O)cc(-c4ccccc4Cl)oc23)[C@H](O)C1,,0.316 µM (active),
Cc1cn(COC/C=C/c2ccccc2)c(=O)[nH]c1=O,,,inactive
Oc1ccc(N=Nc2nccs2)c(O)c1,,3.98 µM (active),
Cc1ccccc1-n1c(SCC(=O)NCc2cccs2)nnc1-c1ccncc1,-3.57%,,
COc1ccc(NC(=O)c2nc(-n3nc(C)cc3C)ccc2Cl)cc1Cl,-18.6%,,
CC1(Oc2cccc(F)c2)CCN(Cc2ccccc2OC(F)F)C1 (stereo unspecified),-7.02%,,
Cc1ccccc1S(=O)(=O)N1[C@@H](c2cccc(Cl)c2)C(C(=O)OC(C)(C)C)=CC[C@H]1c1ccc(Cl)cc1,0.209%,,
Fc1cccc(Cc2c(-c3ccc(Cl)cc3)nc3ccc(Cl)cn23)c1,,,inactive
COc1cc2nc(N3CCCN(C)CC3)nc(NC3CC3)c2cc1OC,-9.78%,,
O=C(C1CC(=O)N(C2CCCC2)C1)N1CCN(c2cccc(C(F)(F)F)c2)CC1 (stereo unspecified),,10 µM (active),
CC(C)Sc1nc(N)nc2c1ncn2C1OC(CO)C(O)C1O (stereo unspecified),,,inactive
CC(NC(=O)c1ccccc1)C(=O)Nc1ccccc1 (stereo unspecified),,,inactive
CCOC1=C2[C@@H](CN(S(=O)(=O)c3ccc(C)cc3)[C@H]2c2ccccc2F)[C@H]2C(=O)N(Cc3ccccc3)C(=O)[C@H]2C1,,,inactive
S=C(c1ccccc1)N1CCCC1,-10.8%,,
COC(=O)N/N=C/c1ccc(/C=N/NC(=O)OC)cc1,,,inactive
COc1ccc(-c2nnc(SC(C)C#N)o2)cc1 (stereo unspecified),,11.2 µM (active),
CN(O)C(=S)c1ccccc1,,14.1 µM (active),
Cc1oc2c(c1C(=O)N1CCOCC1)C(=O)c1ccccc1C2=O,,11.2 µM (active),
Cc1ccc(S(=O)(=O)Nc2nc(C)cc(N/N=C/c3ccc(O)cc3)n2)cc1,-6.98%,,

SMILES,"activity change, negative = inhibition",Potency,outcome
CC1(C(=O)NCC2CCOCC2)Cc2c(-c3cccc(C(N)=O)c3)ccnc2O1 (stereo unspecified),5.59%,,
CN1CCN(c2ccc(NC(=O)c3ccccc3)cc2)CC1,-13.3%,,
CN(C)S(=O)(=O)c1cccc(NC(=O)COC(=O)/C=C/c2cccs2)c1,-12.8%,,
CCc1nc2c(OCc3ccc(C(F)(F)F)cc3)cccn2c1N(C)C(=O)CC(C)C,-0.664%,,
CN(CC(=O)O)C(=O)c1ccccc1,-12.1%,,
COc1ccc(-c2ccc(C(=O)NCCN3CCOCC3)c3occc23)c(C)c1,-6.53%,,
Cc1ccc(Nc2nc(CSc3nnc(-c4ccncc4)n3-c3ccccc3C)cs2)cc1,,10 µM (active),
CCC(c1nc2ccccc2[nH]1)n1c(=O)c(-c2cccs2)nc2ccccc21 (stereo unspecified),-2.3%,,
COc1ccc2[nH]c3c(c2c1)CCN[C@H]3C,-21%,,
O=C(NC1=CC(=O)c2ccccc2C1=O)c1ccccc1,,7.94 µM (active),
O=C(Nc1ccccc1Cl)O/N=C(/c1ccccc1)c1ccccn1,-20.6%,,
COc1ccc(NC(=O)c2cnc(NS(=O)(=O)c3ccccc3)nc2)cc1,-2.69%,,
CCNC(=O)N1c2ccccc2Sc2ccccc21,-3.31%,,
COc1ccc(-c2nnc(SCc3cccnc3)o2)cc1,-12.4%,,
OC[C@@H]1CN(Cc2ccc(F)cc2)C[C@H](n2cnc3c(NC4CCCC4)ncnc32)O1,-6.71%,,
Cc1ccc(-n2c(SCC(=O)N3c4ccccc4Sc4ccccc43)nnc2-c2ccncc2)cc1,-4.9%,,
Cc1ccccc1-c1nc(NC(C)C)nc2cc(-c3ccccc3)sc12,,,inactive
O=C(NNC(=O)c1ccccc1O)c1ccccc1O,,15.8 µM (active),
CC(C)NC(=O)c1ccc(Cl)cc1Cl,,,inactive
COc1c(C)c2c(c(O)c1C/C=C(\C)CCC(=O)O)C(=O)OC2,,5.62 µM (active) and 4.47 µM (active),
CC(C)C[C@@H]1Cc2[nH][nH]c(=O)c2[C@H](CCc2ccccc2)O1,,,inactive
CC(=O)Nc1cccc(-c2cc(NC(C)=O)c3ncc(-c4ccccc4)n3c2)c1,12%,,
CN(C(=O)c1cccc(NC(=O)Cc2cccc([N+](=O)[O-])c2)c1)C1CCCCC1,,10 µM (active),

SMILES,"activity change, negative = inhibition",Potency,outcome
O=[N+]([O-])c1ccc(F)cc1Oc1nc(-c2cccnc2)nc2ccccc12,,3.55 µM (active),
COc1ccc(C(=O)Oc2cc(/C=N/NS(=O)(=O)c3ccc(C)cc3)ccc2OC)cc1,-0.0272%,,
C=CCC[C@H](Cc1ccc(F)cc1)C(=O)OC[C@@H](Cc1c[nH]c2ccccc12)NC(=O)[C@H](CC=C)CC(=O)N[C@H](CO)Cc1ccccc1,-11%,,
CSCCC(C(=O)NC(C)(C)C)n1c(-c2ccccc2)nc2ccccc21 (stereo unspecified),5.73%,,
O=C(Nc1ccc(Cl)cn1)c1ccccc1-c1ccccc1,,,inactive
O=C(Nc1cc(Br)ccc1F)c1nc[nH]c1C(=O)NCc1ccccc1,,,inactive
COc1ccccc1Cc1c(-c2ccc(Cl)cc2)nc2c3ccccc3ccn12,-7.18%,,
CCn1c(=O)c(=O)[nH]c2c(=O)oc3ccc(S(=O)(=O)Nc4ccc(OC)cc4)cc3c21,-4.06%,,
CSc1ccc(CN2CCC2(C)C(=O)Nc2ccc(C)c(O)c2)cc1 (stereo unspecified),,,inactive
CCOC(=O)c1ccccc1C(=O)N1CCOCCOCCOCC1,,,inactive
CC(=O)c1ccc(-c2cnc3c(NC=O)cc(-c4cccc(NS(C)(=O)=O)c4)cn23)cc1,,11.2 µM (active),
c1ccc(C(=NNc2nc3ccccc3s2)c2ccccn2)cc1,,7.08 µM (active),
O=C(NCCOc1ccccc1)c1ccccc1F,-10.6%,,
C=CCC[C@H](Cc1ccc(F)cc1)C(=O)OC[C@@H](NC(=O)[C@@H](CC=C)CC(=O)N[C@H](CO)Cc1ccccc1)C(C)(C)C,,12.6 µM (active),
COc1ccc(-c2cc(C(=O)N/N=C/c3cccnc3)c3ccccc3n2)c(OC)c1,-10.7%,,
Cc1cccc(Nc2cc(C)nc(-n3nc(C)cc3C)n2)c1,-3.8% [at 7.34 µM],,
CC(C)n1ncc2c(C(=O)N3CCN(Cc4cccs4)CC3)cc(C3CC3)nc21,,,inactive
CCN1CCN(c2ccc(/C=C/c3ccnc4ccccc34)cc2)CC1,8.12%,,
O=C(c1ccc(C(F)(F)F)cc1)N1CCC(=O)N([C@H](COCc2ccccc2)Cc2ccccc2)CC1,3.14%,,
CC1(C)CCSC(/C=C/c2ccccc2)=N1,,11.2 µM (active),
Cc1ccccc1NC(=O)Cc1nc(COC(=O)C(C)(C)Oc2ccc(Cl)cc2)cs1,-3.94%,,
NC(=S)N/N=C/c1coc2cc(Cl)ccc2c1=O,-7.3%,,
CC1(Oc2ccc(Cl)cc2)CCN(Cc2csc3ccccc23)C1 (stereo unspecified),,,inactive

SMILES,"activity change, negative = inhibition",Potency,outcome
CC1CCN(C2=NC(=O)/C(=C/c3ccc(O)cc3)S2)CC1,-10.7%,,
CN1OC[C@@H]2CN(C(=O)c3ccc(-c4ccccc4)cc3)[C@H](c3ccc(-c4cccc(F)c4)cc3)C[C@@H]21,-2.21%,,
COC(=O)c1ccc(NC(=O)CSc2nnc(CNc3ccc(OC)cc3)n2C)cc1,-12.7% [at 1.46 µM],,
CCOc1ccc(OCc2ccc(C(=O)N(C)c3ccccc3)o2)cc1,-11.1%,,
COc1ccc2[nH]c3c(C)c4cc[n+](C)cc4c(C)c3c2c1,,11.2 µM (active),
NC(=O)Nc1ccc(/C=C/c2ccnc3ccccc23)cc1,21.3%,,
O=C(COc1ccccc1C(=O)Nc1ccccc1)Nc1cccc(F)c1,-27.2%,,
Cc1cccc(CNC(=O)c2sc(=O)n(Cc3ccccc3C)c2C)c1,2.08%,,
C/C(=N\NC(=O)c1ccccc1C)c1ccc(N2CCOCC2)cc1,-16%,,
CC(=O)c1ccc(Nc2nc(C(N)c3ccccc3Cl)cs2)cc1 (stereo unspecified),-16.5%,,
CCCN(CCC)S(=O)(=O)c1cc2c(cc1Br)CCN2C(=O)CC,-19.1%,,
C=CC(=O)Nc1ccc(Nc2ccnc(Nc3ccc(N4CCN(C)CC4)cc3)n2)cc1,,5.01 µM (active),
CC1(C)OC(=O)C2=C(C[C@@H](C3CC3)O[C@H]2CCc2cccc(Cl)c2)O1,-11%,,
CCOCCC(=O)Nc1ccc2c(c1)c(=O)n(C)n2-c1ccc2ccccc2c1,,,inactive
COc1cccc(C(O)c2nc(-c3ccc(C)c(C)c3)cs2)c1 (stereo unspecified),1.77%,,
Cc1cccc(CNC(=O)c2cnn(-c3nccc(-c4ccccc4F)n3)c2C2CC2)n1,-8.11%,,
O=C(CNC(=O)c1cccnc1)N/N=C/c1cccnc1,,,inactive
O=C(Nc1ccc(NC(=O)c2ccccc2F)cc1)c1ccccc1F,-15%,,
COc1cccc(CNCCc2c[nH]c3ccccc23)c1OCc1ccccc1F,,10 µM (active),
COc1ccc(-c2coc3c(C(=O)NC(C)C)cccc23)c(C)c1,,,inactive
COc1cccc(NC(=O)Nc2ccc(F)cc2)c1,,,inactive
CCOC(=O)[C@]12CCCC=C1N(Cc1ccc3c(c1)OCO3)C(=O)[C@H](CC(=O)N1CCN(C(=O)c3ccco3)CC1)C2,17.3%,,
COc1ccc(/C=C/c2ccccn2)cc1OC,21.9%,,

SMILES,"activity change, negative = inhibition",Potency,outcome
CCCOc1ccc(F)cc1-c1cc(C(=O)NCc2ccc(F)cc2)[nH]n1,-8.69%,,
C#CCSc1nnc(-c2sc3ccccc3c2Cl)o1,,11.2 µM (active),
CN(C(=N)N)c1ccc(/C=C2\C=Cc3ccccc32)cc1,-25.5%,,
CC(C)Nc1nc(NCCOc2ccccc2Cl)c2sccc2n1,,,inactive
O=C(NC(c1ccc(Cl)cc1)c1cnccn1)C1CCN(Cc2ccc(Cl)cc2)CC1 (stereo unspecified),-18.8%,,
CN(C)C(CNC(=O)c1cccc(S(=O)(=O)N2CCc3ccccc3C2)c1)c1ccccc1 (stereo unspecified),-25.9%,,
N#Cc1cccc(NC(=O)c2cc(C3CCCCN3C(=O)CCc3ccccc3)on2)c1 (stereo unspecified),1.36%,,
CCCn1c(=N)n(CC(=O)c2ccc(Cl)c(Cl)c2)c2ccccc21,-14.5%,,
CCOC(=O)[C@]12CCCC=C1N(Cc1ccc(Cl)cc1Cl)C(=O)[C@H](CC(=O)N1CCCCC1)C2,,,inactive
CCC(CC)C(C(=O)NC1CCCC1)N1CCN(c2cc(C)nc3ccccc23)CC1 (stereo unspecified),19.7%,,
O=C(OCc1ccccc1)N1CCC2CC1c1cc(N3CCN(S(=O)(=O)c4cc(Cl)cc(Cl)c4)CC3)ccc12 (stereo unspecified),,,inactive
CCCCn1nnnc1C(c1cccc(OC)c1OC)N1CCN(C/C=C/c2ccccc2)CC1 (stereo unspecified),,,inactive
CC1=C(C(=O)N2CCOCC2)CC(CC(=O)NCC2CCCCC2)C(=O)N1Cc1ccc(F)cc1 (stereo unspecified),-20.7%,,
C/C(=N\NC(=O)Cc1ccc(F)cc1)c1ccc(F)cc1,-19.4%,,
COc1ccc(-c2cc(C(=O)Nc3ccccc3O)c3ccccc3n2)cc1,-20.4%,,
C/C=C/C(=O)OCc1csc(CC(=O)Nc2ccccc2C)n1,,5.01 µM (active),
O=C(C[C@H]1C[C@H](C(=O)N2CCOCC2)[C@@]2(CCC3CCCC3)c3[nH]c4ccc(Cl)cc4c3CCN2C1=O)NCc1ccco1,,7.08 µM (active),
COc1ccccc1Cc1c(-c2ccc(Cl)cc2)nc2ccc(Cl)cn12,-16.7%,,
CC(NC(=O)CSc1nc2c(cc1C#N)CN(C)CC2)c1ccccc1 (stereo unspecified),,10 µM (active),
